Some test systems named below: NCI-H23 lung; NCI-H226 lung; NCI-H322M lung; HOP-62 NSCLC; NCI-H460 lung; HOP-92 NSCLC; NCI-H522 lung; A549/ATCC NSCLC; 786-0 renal; COLO 205 colon; DU-145 prostate; K-562 leukemia; MALME-3M melanoma; MDA-MB-231 breast; RXF 393 renal; SF-268 CNS; SF-295 CNS; SF-539 CNS; UACC-257 melanoma; M14 melanoma.
Holding throughout (assay): NCI-60 one-dose screen, 48 h (100 = growth as untreated, 0 = no growth, -100 = all killed)
Common to all, as to conditions: 10 µM

The values below come from PubChem BioAssay (NCI).

Each structure is given as a SMILES string. Compounds without any hit were thinned out: in the full panel of roughly 83,000, 20% have a hit.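 In brief: 96-well plates, 48 h treatment, single concentration, percent growth endpoint.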 Values without a mark were called inactive. Calls of active or inactive are those of the source. The calls were made as follows: active = growth percent below 10; inactive = the rest.

In the case of `CS(=O)(=O)Nc1ccc(Nc2c3ccccc3nc3cc(Cl)ccc23)cc1`, the growth with NCI-H23 lung is 42.7%; in the test with NCI-H226 lung it was -4.26% (active); in the test with NCI-H322M lung, 50.6%; with HOP-62 NSCLC, 25%; in the test with NCI-H460 lung, 8.44% (active); in the test with HOP-92 NSCLC, -10.7% (active). Moreover, the growth is 16.2% in the test on NCI-H522 lung; 9.01% (active) with A549/ATCC NSCLC; 19.6% in the test on 786-0 renal; 43.1% with COLO 205 colon; 24.2% in the test with DU-145 prostate; 20.6% in the test with K-562 leukemia. The growth in the test on MALME-3M melanoma was 28.3%; in the test on MDA-MB-231 breast, 86.5%; in the test on RXF 393 renal it was 20.9%; in the test on SF-268 CNS, 37.6%; with SF-295 CNS, -13.5% (active); in the test with SF-539 CNS, 30.7%. The growth in the test on UACC-257 melanoma was 48%; in the test on M14 melanoma, 36.6%.

Consider `COCc1cc2c(cc1Br)OCO2`, for which the growth with NCI-H23 lung is 96.7%; in the test with NCI-H226 lung it was 95.5%; in the test on NCI-H322M lung it was 96.5%; in the test with HOP-62 NSCLC, 87.3%; in the test with NCI-H460 lung, 106%; in the test with HOP-92 NSCLC, 102%. Moreover, the growth in the test with NCI-H522 lung was 88.6%; in the test with A549/ATCC NSCLC it was 88.4%; in the test with 786-0 renal it was 102%; in the test with COLO 205 colon it was 102%; with DU-145 prostate, 112%; in the test with K-562 leukemia, 107%. Besides, the growth is 98.6% with MALME-3M melanoma; 110% in the test on MDA-MB-231 breast; 107% in the test with RXF 393 renal; 100% in the test on SF-268 CNS; 99.1% with SF-295 CNS; 95.5% in the test with SF-539 CNS. The figures for the growth in the test on UACC-257 melanoma and in the test on M14 melanoma were 101% and 100%, respectively.

As to `COc1ccc(-c2nnc(N3CCN(C(=O)CN4CCN(c5ccc(Cl)cc5)CC4)CC3)nc2-c2ccc(OC)cc2)cc1`, the growth in the test with NCI-H23 lung is 68.1%; in the test with NCI-H226 lung it was 73.6%; in the test with NCI-H322M lung it was 92.7%; in the test with HOP-62 NSCLC, 88.4%; in the test with NCI-H460 lung it was 46.8%; with HOP-92 NSCLC, 80.3%. Further, the growth was 69.8% with NCI-H522 lung; 58.8% in the test on A549/ATCC NSCLC; 70.8% in the test with 786-0 renal; 59.2% in the test with COLO 205 colon; 80.2% in the test on DU-145 prostate; 32% in the test on K-562 leukemia. Also, the growth in the test with MALME-3M melanoma was 80.8%; in the test on MDA-MB-231 breast, 78.7%; with RXF 393 renal, 53.6%; in the test with SF-268 CNS it was 69%; with SF-295 CNS, 45.2%; with SF-539 CNS, 82.2%. In addition, the results for the growth in the test on UACC-257 melanoma and in the test on M14 melanoma were 70.2% and 71.4%, respectively.

In the case of `C=CCN1C(=O)/C(=C\c2ccc3c(c2)CCC3)SC1=S`, the growth with NCI-H23 lung is 90.3%; in the test on NCI-H226 lung, 96.7%; in the test with NCI-H322M lung it was 106%; in the test with HOP-62 NSCLC it was 76.3%; in the test with NCI-H460 lung, 107%; in the test with HOP-92 NSCLC, 91.5%. The growth with NCI-H522 lung was -22.1% (active); in the test on A549/ATCC NSCLC it was 105%; in the test on 786-0 renal, 104%; with COLO 205 colon, 109%; with DU-145 prostate it was 106%; with K-562 leukemia, 103%. Moreover, the growth in the test with MALME-3M melanoma is 93.7%; in the test with MDA-MB-231 breast it was 98.8%; in the test on RXF 393 renal, 101%; in the test with SF-268 CNS it was 102%; in the test with SF-295 CNS it was 95.2%; in the test with SF-539 CNS, 95.5%. The growth with UACC-257 melanoma was 110%; in the test on M14 melanoma it was 101%.

Consider `C#Cc1ccc(-n2c(/C=C/c3cc(OC)c(OC)c(OC)c3)nc3ncccc3c2=O)cc1`, for which the growth in the test on NCI-H23 lung is 73.6%; in the test on NCI-H226 lung it was 56.1%; in the test on NCI-H322M lung, 68.3%; in the test with HOP-62 NSCLC it was 66.2%; with NCI-H460 lung, 72.6%; in the test on HOP-92 NSCLC it was 6.32% (active). The growth in the test on NCI-H522 lung is 7.99% (active); with A549/ATCC NSCLC, 44.1%; in the test on 786-0 renal it was 75.9%; with COLO 205 colon, 31.1%; with DU-145 prostate, 45.3%; in the test on K-562 leukemia, 25.6%. For the same compound, the growth with MALME-3M melanoma was 50%; with MDA-MB-231 breast, 58.6%; in the test on RXF 393 renal, 36.4%; in the test on SF-268 CNS, 63.3%; with SF-295 CNS it was 38%; in the test on SF-539 CNS, 78.8%. In addition, the growth with UACC-257 melanoma was 53.8%; with M14 melanoma, 71.9%.

For `CCOC(=O)/C(C#N)=C(/C)C1CC1`, the growth with NCI-H23 lung was 109%; with NCI-H226 lung, 95.7%; with NCI-H322M lung, 112%; in the test with HOP-62 NSCLC, 98.5%; with NCI-H460 lung, 104%; with HOP-92 NSCLC, 86%. Further, the growth in the test on NCI-H522 lung is 110%; in the test on A549/ATCC NSCLC it was 99.7%; in the test on 786-0 renal, 103%; with COLO 205 colon it was 108%; in the test on DU-145 prostate it was 108%; with K-562 leukemia it was 117%. For the same compound, the growth in the test with MALME-3M melanoma was 109%; with MDA-MB-231 breast, 117%; with RXF 393 renal, 94.9%; in the test with SF-268 CNS, 107%; with SF-295 CNS, 113%; with SF-539 CNS, 96.8%. Besides, the growth with UACC-257 melanoma is 103%; in the test with M14 melanoma, 109%.

On to `O=C1NN(c2ccccc2)C(c2cccnc2)=N/C1=C\c1cccnc1`, for which the growth in the test on NCI-H23 lung is 89.4%; with NCI-H226 lung it was 80.8%; in the test with NCI-H322M lung it was 84.9%; in the test on HOP-62 NSCLC, 92%; in the test with NCI-H460 lung it was 95.2%; in the test with HOP-92 NSCLC, 99%. The growth was 105% in the test on NCI-H522 lung; 112% with A549/ATCC NSCLC; 98.8% in the test on 786-0 renal; 105% with COLO 205 colon; 93.1% in the test with DU-145 prostate; 102% in the test with K-562 leukemia. In addition, the growth in the test with MALME-3M melanoma was 105%; with MDA-MB-231 breast, 92.6%; in the test with RXF 393 renal, 99.5%; in the test on SF-268 CNS it was 89.4%; with SF-295 CNS, 95.1%; with SF-539 CNS it was 102%. In addition, the growth in the test with UACC-257 melanoma was 105%; with M14 melanoma, 91.7%.

On to `CCCCCC(CCC)COC(=O)c1ccc(OC)cc1` (stereo not given), for which the growth is 97.4% with NCI-H23 lung; 88.6% with NCI-H226 lung; 101% with NCI-H322M lung; 92.3% with HOP-62 NSCLC; 111% in the test on NCI-H460 lung; 93.7% with HOP-92 NSCLC. Also, the growth was 90.7% in the test with NCI-H522 lung; 80.9% in the test on A549/ATCC NSCLC; 101% in the test with 786-0 renal; 105% in the test with COLO 205 colon; 109% with DU-145 prostate; 105% with K-562 leukemia. In addition, the growth with MALME-3M melanoma was 97.4%; with MDA-MB-231 breast, 109%; in the test on RXF 393 renal, 115%; in the test on SF-268 CNS, 106%; with SF-295 CNS, 102%; in the test on SF-539 CNS it was 96.9%. Besides, the values for the growth in the test on UACC-257 melanoma and with M14 melanoma were 90.8% and 101%, respectively.
